Source: PubChem BioAssay (NCI)
Compounds without any hit were thinned out: in the full panel of roughly 83,000, 20% have a hit.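 Assay: single dose, 48 h. Readout: percent growth (0 = no net growth; negative = cell death). Active: <10.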 Values without a mark were called inactive. The source made the active and inactive calls.

test system: UACC-257 melanoma; experiment: NCI-60 one-dose screen, 48 h (100 = growth as untreated, 0 = no growth, -100 = all killed); details: 10 µM unless noted

SMILES	growth
O=C(CCl)c1ccc([N+](=O)[O-])o1	-49.3% (active)
CCCCCSC1C2C(=O)C(Br)=CC13CCNc1c(O)c4c5c(c13)=[N+]2CCC=5C=N4 (centres undefined)	-79.6% (active)
COc1ccc(C/C(C)=C(\c2ccc(OCCN3CCOCC3)cc2)c2ccc(OC(=O)Cc3ccccc3)cc2)cc1	-89.2% (active)
Cn1cc(-c2csc(-c3cn(CCCCN4CCCCC4)c4ccc(F)cc34)n2)c2cccnc21	-42.6% (active)
COc1ccc2c(c1)c(-c1nc(-c3cn(C)c4ncccc34)cs1)cn2CCCCN1CCCCC1	-68.3% (active)
C[n+]1c(/C=C/c2ccc(N(CCCl)CCCl)cc2)sc2ccccc21	64.7%
C=CC[Se]C(=O)c1ccccc1OC(C)=O	5.44% (active)
CC(=O)OC1CCC2C3CCC4=C/C(=N/OC(=O)c5ccc(N(CCCl)CCCl)cc5)CCC4(C)C3CC(C)C12 (centres undefined)	105%
CCCCCCCC[n+]1ccc2ccccc2c1	20%
Cn1cccc1C1CC(=O)N(CCC[Se]C#N)C1=O (centres undefined)	-70.6% (active)
C[Se]C(=O)c1ccccc1OC(C)=O	49.1%
O=C1Nc2ccccc2C2c3cccn3-c3ccccc3CN12 (centres undefined)	57.3%
CCOC(=O)[C@@H](C)C[C@H](Cc1ccccc1)NC(=O)c1csc([C@@H](C[C@H](C(C)C)N(C)C(=O)[C@H](CCC(C)C)NC(=O)[C@H]2CCCCN2C)OC(C)=O)n1	46.9%
COC(=O)[C@H](C[C@H](Cc1ccccc1)NC(=O)c1csc([C@@H](C[C@H](C(C)C)N(C)C(=O)[C@@H](NC(=O)[C@H]2CCCCN2C)C(C)C)OC(C)=O)n1)NC(=O)OCc1ccccc1	13.9% [8.5 µM]
